From PubChem BioAssay
Rows were chosen to be rich in hits. Some 1.2% of all compounds tested hit in one or more screens of this group.
hERG WT inh = blocks the wildtype human KCNH2 potassium channel. AID 720551. U2OS, BacMam KCNH2, thallium flux FluxOr; active compounds read low. activity change, % at 1.84 µM. hit rate 0.37% among 340,000;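 active = maximum activity change below -70%; inconclusive = maximum activity change between -70% and -50%; inactive = maximum activity change above -50%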
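U2OS cells transduced with wild-type KCNH2 virus are loaded with FluxOr dye for 45 min, and thallium flux is measured in kinetic reads before and after stimulation buffer. Rate constants are normalized to DMSO controls.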
Luc counter = Kinase-Glo luciferase inhibition (counter-screen). Q27757. Kinase-Glo luciferase, ATP luminescence, 8 min. Potency, µM (series often up to 38.3 µM), inactives show at the top dose activity change, negative = inhibition, most hits filed as inhibitors. hit rate 0.28% among 200,000. AID 1379; active = well fitted inhibition curve with a large enough effect; inconclusive = small, poorly fitted or top-dose-only effect; also: potency is read from the fitted curve at half-maximal effect; nearly all actives have a fitted effect of over 60% in size
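Substrate mix (final 50 mM imidazole pH 7.2, 50 mM KCl, 7 mM MgCl2, 10 uM ATP, 0.01% Tween 20, 0.05% BSA) plus pin-tool compound, then Kinase-Glo detection mix; 8 min ambient, luminescence read.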
KCNH2 3.1 inh = blocks the human KCNH2 3.1 channel isoform. activity change, % (tested at about 1.8 µM). AID 720553. hit rate 0.95% among 340,000. U2OS KCNH2 3.1, thallium flux FluxOr; active compounds read low;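 active = maximum activity change below -70%; inconclusive = maximum activity change from -70% to -50%; inactive = maximum activity change above -50%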;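 also: thallium influx rate constant from kinetic fluorescence after stimulation buffer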
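FluxOr-based Tl+ influx in U2OS cells transduced with KCNH2 3.1 virus; rate constants normalized to DMSO controls.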
* hit, by the source's call; ? = inconclusive; nt = no result given; [ ] = remark or other dose. % is scaled to controls: 0 for no effect and ±100 for the full control effect.

SMILES | hERG WT inh | Luc counter | KCNH2 3.1 inh
CC(=O)Nc1ccc(SC[C@H](CC(C)C)N2CCN(CCc3ccccc3)CCC2=O)cc1 | -31 | nt | ?
CC1(C)Cc2c(sc(NC(=O)COc3ccc(Cl)cc3)c2C(N)=O)C(C)(C)N1 | 16 | nt | -73*
Nc1cc(=O)n(Cc2ccccc2)c(=O)n1-c1ccc(Cl)cc1 | -1 | nt | 2
Cc1noc(/C=C/Nc2ccc(F)cc2F)c1[N+](=O)[O-] | -14 | ? | -16
CC(=O)Nc1c(-c2ccc3ccccc3c2)nc2ccccn12 | 3 | nt | -1
COc1cc(OC)cc(C(=O)Nc2ccc(-n3cnnn3)c(C)c2)c1 | 1 | 14µM* | -9
Nc1nc2nc3c(nc2c(=O)[nH]1)CN(c1ccc(C(=O)O)cc1)C3=O | nt | -3%[7.66 µM] | nt
O=C(Nc1ccccc1N1CCN(C(=O)c2ccc(Cl)cc2)CC1)c1cc2ccccc2o1 | 6 | -2% | ?
Cc1cnc(C)c(N2CCN(Cc3cn(C)nc3-c3cccc(Cl)c3)CC2)n1 | 22 | -5% | -115*
N#CC1(Cc2ccc([N+](=O)[O-])cc2)c2ccccc2C=CN1C(=O)c1ccccc1 (configuration not stated) | 3 | 18% | -88*
COCCn1c(SCC(=O)NCc2ccc3c(c2)OCO3)nnc1C(C)C | 9 | nt | -4
CCOc1ccccc1CN1CCNC(=O)C1CC(=O)N(C)Cc1nonc1C (configuration not stated) | -13 | nt | -9
CC(C)n1c(SCC(=O)Nc2ccc(F)cc2)nnc1C1CC1 | -11 | nt | 5
C[C@@H]1CN([C@@H](C)CO)S(=O)(=O)c2ccc(Br)cc2O[C@H]1CN(C)C(=O)Cc1cccnc1 | 0 | nt | 3
COC(=O)c1ccc(C2=NOC(C)(c3nnc(Cc4ccccc4)o3)C2)cc1 (configuration not stated) | -1 | nt | 11
COc1ccc(C2/C=C\CN(C(=O)OCC3c4ccccc4-c4ccccc43)CC(=O)N2Cc2cccc(F)c2)cc1 (configuration not stated) | -2 | 3%[39.9 µM] | -2
CCC(C)(C)NC(=O)C(c1ccccc1Cl)N(Cc1cccnc1)C(=O)CCC(=O)Nc1cc(C)on1 (configuration not stated) | -18 | nt | -3
N=C1N(c2ccccc2)C(=S)C(=Nc2ccccc2)N1c1ccccc1 | -71* | nt | -18
O=C1O[C@@H]([C@H](O)[C@H](O)[C@H](O)CO)[C@@H](O)[C@@H]1O | nt | -6%[7.66 µM] | nt
COc1cccc(S(=O)(=O)N(C)C[C@@H]2OCc3cnnn3CCCC(=O)N([C@@H](C)CO)C[C@@H]2C)c1 | -1 | nt | -6
Cn1ncc([N+](=O)[O-])c1C(=O)Nc1ccc(-c2nc3ccccc3[nH]2)cc1 | -9 | 4% | -4
O=C(NCC(c1ccco1)N1CCCCC1)c1ccc([N+](=O)[O-])s1 (configuration not stated) | 40 | nt | -9
Cc1ccccc1Nc1cc(C(=O)NCC2CCCO2)c2ccccc2n1 (configuration not stated) | -17 | nt | 24
O=C(/C=C/Nc1ccc(F)cc1F)c1ccco1 | 9 | 10µM* | 8
CS(=O)(=O)N(CC(=O)N1CCc2ccccc2C1)c1ccccc1Br | 4 | nt | -10
SMILES | hERG WT inh | Luc counter | KCNH2 3.1 inh
O=C(/C=C/c1ccccc1)CC(=O)c1ccccc1 | 2 | nt | -86*
COC(=O)c1sc(NC(=O)COc2ccccc2C)nc1C | -4 | -3% | -7
O=C(COC(=O)C1(c2cccc(F)c2)CCCC1)NCc1cccs1 | 42 | -3% | 6
Cc1ccc(CN(C)C(=O)CC2C(=O)NCCN2CC2CCCCC2)cc1 (configuration not stated) | -7 | -1% | 12
CCOC(=O)Cn1nnc(-c2ccc([N+](=O)[O-])cc2)n1 | 1 | -1% | ?
O=C(Nc1ccccc1C(F)(F)F)N1CCC(n2c(=O)[nH]c3ccccc32)CC1 | 8 | -5% | 7
COc1ccc(-c2ccnc(SCC(=O)c3ccc(Cl)cc3)n2)cc1 | 4 | 2% | -10
CCNCCNC(=O)c1c(O)c2cccc3c2n(c1=O)CCC3 | -179* | -1% | 8
CCC(c1nnc(SCCNCCO)n1CCN1CCOCC1)N(C)C (configuration not stated) | -6 | 10% | -177*
CN(C)C(=O)COC(=O)c1cccnc1Nc1ccccc1F | -1 | -2% | 4
O=C(/C=C/c1ccccc1)c1ccccc1 | 0 | -17% | -23
CC(=O)Nc1ccc(N/C=C/C(=O)c2ccco2)cc1 | 5 | ? | -4
Cc1occc1C(=O)N(C)CC1CCCN(CCc2ccc(Cl)cc2)C1 (configuration not stated) | 11 | nt | -72*
O=C(C[C@H]1C[C@@H]2c3cc(NC(=O)Nc4ccccc4F)ccc3O[C@@H]2[C@H](CO)O1)NCc1ccccn1 | 14 | nt | -2
O=C(CCN1CCN(C(c2ccccc2)c2ccccc2)CC1)N/N=C/c1ccc(O)cc1 | 0 | -2% | -80*
O=C(COC(=O)CNS(=O)(=O)c1ccc(Br)cc1Cl)NC1CC1 | 11 | nt | 18
O=C(CSc1ccccc1)NCC1(N2CCCCC2)CCCCC1 | -3 | nt | -5
COc1ccc2cc(CCNC(=O)c3cc4ccccc4o3)c(=O)[nH]c2c1 | -80* | nt | -4
Cc1ccc(CN2C3=NCCCN3c3ccccc32)cc1 | 24 | 9% | -10
Cc1cccc(OCCCc2c(C)n[nH]c2C)c1 | -3 | 1% | -75*
O=C(N=C1SC2CS(=O)(=O)CC2N1c1ccc(Br)cc1F)C1CC1 (configuration not stated) | -156* | nt | 18
CCc1ccc(Nc2cc(C(=O)NCCCN3CCOCC3)c3ccccc3n2)cc1 | 20 | -4% | -74*
Cc1ccc(C)c(N(C(=O)c2snc(C(N)=O)c2N)C(C(=O)NCC2CCCO2)c2ccc(C)o2)c1 (configuration not stated) | 4 | nt | -5
O=C(c1cn(CC2CCCCC2)nn1)N1CCN(c2ccc(F)cc2)CC1 | 4 | nt | 8
CCn1cc(C(=O)Nc2ccc(F)c(F)c2)cn1 | -4 | 0% | -88*
SMILES | hERG WT inh | Luc counter | KCNH2 3.1 inh
CCOC(=O)C1(CCOc2ccccc2)CCN(Cc2cc(OC)ccc2OC)CC1 | -80* | nt | -88*
Fc1cccc(Cl)c1CSC1=NCCS1 | -7 | nt | -1
CCCCCCCn1c(NC(=O)CC)nc2ccccc21 | 7 | nt | -6
CCOC(=O)C1(CCOc2ccccc2)CCN(Cc2nccn2CC)CC1 | 14 | nt | 1
O=C(Nc1ccnn1C1CCN(Cc2ccccc2)CC1)c1ccccc1Cl | -26 | nt | -90*
CCCCN(C)CCCNC(=O)c1cn(CC)c2ccc(S(=O)(=O)N3CCc4ccccc4C3)cc2c1=O | ? | 1% | -91*
COc1cc(C(=O)Nc2ccc3c(c2)C(=O)c2ccccc2C3=O)cc(OC)c1OC | 1 | -1% | -8
O=C(COc1ccccc1)NC(=S)Nc1cccc2c(O)cccc12 | -5 | nt | -14
